Only some compounds are listed: those with a hit (about 12% of all), similar ones and a draw of the others.
L3MBTL1 block = blocks human L3MBTL1; AlphaScreen L3MBTL1–H3K9me1 peptide binding; Potency, µM (series often up to 57.1 µM), for inactives: top-dose activity, negative = inhibition, usual class: inhibitors; 0.66% of 230,000 active; also: % is scaled to controls: 0 for no effect and ±100 for the full control effect; nearly all actives have a fitted effect of over 60% in size
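Read-out is AlphaScreen signal from streptavidin donor and nickel chelate acceptor beads (10 ug/mL final each) bridging L3MBTL1 (50 nM) and biotinylated K9-monomethylated H3(1-15) peptide (75 nM), after 30 min compound exposure at room temperature.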
G9a block = blocks human histone lysine methyltransferase G9a; G9a H3K9 monomethylation, AlphaScreen, 2 h; Potency, µM (highest dose often 102 µM), for inactives: at the top dose activity, negative = inhibition, usual class: inhibitors; 8.8% of 350,000 active; AID 504332; also: % is scaled to controls: 0 for no effect and ±100 for the full control effect; nearly all actives have a fitted effect of over 75% in size
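AlphaScreen read-out: biotin-H3K9 peptide (500 nM) methylation by 20 nM enzyme with 20 uM SAM, 2 h at room temperature after 15 min compound preincubation; anti-monomethyl H3K9 antibody plus donor/acceptor beads, 10 min dark.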
Sfp inh = blocks B. subtilis Sfp PPTase activity. AID 1490. Potency, µM, for the others: largest response in the series, negative = inhibition, hits mostly inhibitors. Q9F4F7. 3.5% of 310,000 active. Biochemical Sfp PPTase activity, qHTS;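 also: the enzyme is Sfp with the accession as filed and its product quenches rhodamine fluorescence; 0% = enzyme reaction without inhibitor and -100% = no enzyme wells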
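Buffer: 50 mM Hepes-Na pH 7.6, 10 mM MgCl2, 0.01% Nonidet P-40, 0.01% BSA. Enzyme 15 nM, pre-exposed to compound 15 min; substrates then added and fluorescence change tracked over 30 min.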
JMJD2A Tudor inh = inhibitors of human JMJD2A Tudor domain; Potency, µM (titrated, usually from 114 µM), for inactives: at the top dose activity change, negative = inhibition, actives largely listed as inhibitors; AID 504339; AlphaScreen JMJD2A-Tudor / H3K4me3 peptide binding; 4.4% of 390,000 active; O75164; also: % is scaled to controls: 0 for no effect and ±100 for the full control effect; nearly all actives have a fitted effect of over 50% in size
Target sequence (O75164 whole entry, looked up, the tested form may be a part): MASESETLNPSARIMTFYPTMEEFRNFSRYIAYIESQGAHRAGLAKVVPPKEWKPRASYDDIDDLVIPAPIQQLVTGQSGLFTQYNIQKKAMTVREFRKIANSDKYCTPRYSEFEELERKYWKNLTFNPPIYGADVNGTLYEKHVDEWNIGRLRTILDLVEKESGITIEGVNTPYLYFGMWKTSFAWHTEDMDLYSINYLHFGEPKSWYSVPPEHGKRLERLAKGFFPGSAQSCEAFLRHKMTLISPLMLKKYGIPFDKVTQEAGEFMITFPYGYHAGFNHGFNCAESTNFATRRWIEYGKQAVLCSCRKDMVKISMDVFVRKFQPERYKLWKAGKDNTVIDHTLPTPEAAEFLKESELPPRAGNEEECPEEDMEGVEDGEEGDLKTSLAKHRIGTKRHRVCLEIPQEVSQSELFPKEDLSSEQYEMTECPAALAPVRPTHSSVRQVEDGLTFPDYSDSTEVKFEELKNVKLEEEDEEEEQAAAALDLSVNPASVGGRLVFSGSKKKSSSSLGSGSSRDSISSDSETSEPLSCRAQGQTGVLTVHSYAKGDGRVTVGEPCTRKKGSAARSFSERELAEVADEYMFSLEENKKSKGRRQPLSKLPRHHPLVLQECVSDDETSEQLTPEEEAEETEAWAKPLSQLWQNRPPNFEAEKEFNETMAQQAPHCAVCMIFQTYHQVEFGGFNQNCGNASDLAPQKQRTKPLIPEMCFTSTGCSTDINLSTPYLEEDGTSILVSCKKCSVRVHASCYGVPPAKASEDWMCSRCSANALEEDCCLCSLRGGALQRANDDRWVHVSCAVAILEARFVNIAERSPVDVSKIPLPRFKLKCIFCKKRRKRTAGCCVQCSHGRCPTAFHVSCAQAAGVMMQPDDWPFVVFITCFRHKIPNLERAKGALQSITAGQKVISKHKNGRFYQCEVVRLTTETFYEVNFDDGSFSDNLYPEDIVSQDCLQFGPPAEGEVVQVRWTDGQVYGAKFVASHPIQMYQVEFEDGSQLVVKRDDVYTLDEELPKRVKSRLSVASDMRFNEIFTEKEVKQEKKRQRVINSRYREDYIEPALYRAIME
BAZ2B inh = BAZ2B (human) inhibition; Q9UIF8; AlphaScreen BAZ2B-H3K14Ac peptide displacement; Potency, µM (series often up to 114 µM), inactives show at the highest dose activity change, negative = inhibition, usual class: inhibitors; 4.4% of 360,000 active; also: % is scaled to controls: 0 for no effect and ±100 for the full control effect; nearly all actives have a fitted effect of over 60% in size
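BAZ2B (50 nM) with biotin-H3(5-23)K14Ac peptide (50 nM) in PBS pH 7.4, 0.01% Tween-20, preformed 30 min, then compound 30 min at room temperature; top concentration 110uM. AlphaScreen streptavidin donor/nickel chelate acceptor beads (10 ug/mL final), 20 min dark, signal read.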
HP1b chromo inh = HP1-beta chromodomain-methylated histone interaction inhibition; 0.56% of 390,000 active; AID 540317; AlphaScreen HP1-beta / biotin-H3K9me3 peptide binding; P83916; Potency, µM (highest dose often 114 µM), without a hit: at the highest dose activity change, negative = inhibition, hits mostly inhibitors; also: nearly all actives have a fitted effect of over 70% in size
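AlphaScreen: HP1-beta (50 nM) preformed 30 min with biotin-H3(1-18)K9me3 peptide (50 nM) in PBS pH 7.4, 0.01% Tween-20. Compound added for 30 min at RT, then streptavidin donor/nickel chelate acceptor beads (10 ug/mL) for 30 min.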
* hit, by the source's call; ? = inconclusive; . = no result given; [ ] = remark or other dose. Calls follow the shape of the dose curve; as a rule, active = well fitted curve in the direction sought with a large enough effect; inconclusive = small, poorly fitted or top-dose-only effect, or another doubt; inactive = no such curve, though single readings can be large; an effect the other way counts as inactive or inconclusive. Potency is read from the fitted curve at half-maximal effect.

SMILES	L3MBTL1 block	G9a block	Sfp inh	JMJD2A Tudor inh	BAZ2B inh	HP1b chromo inh
CCCCn1c(N)c(N(CC(C)C)C(=O)CSc2nnc(C)n2-c2ccccc2)c(=O)[nH]c1=O	.	.	.	14%	.	35%
CC(=O)N1CCc2cc(S(=O)(=O)C(C)CC(=O)Nc3ccc(OC(F)(F)F)cc3)ccc21 (stereo not drawn)	.	9%[59 µM]	14%	-11%	-11%	35%
CCOC(=O)c1c(NC(=O)CSc2cn(CCNC(=O)c3ccccc3OC)c3ccccc23)sc2c1CCC2	.	-6%[59 µM]	.	-33%	-20%	33%
COc1ccccc1CNC(=O)C1CCCC1	.	2%	12%	-5%	-16%	11%
COc1ccc(NC(C)=O)cc1NC(C)C(=O)Nc1ccc(F)c(F)c1F (stereo not drawn)	.	50µM*	3%	-17%	-11%	36%
O=S(=O)(NC1CCCCC1Nc1ccccc1)c1ccccc1 (stereo not drawn)	1%	5%[59 µM]	8%	-12%	0%	32%
CCc1ccc(Nc2nc(-c3cc4cccc(OC)c4oc3=O)c(CC)s2)cc1	.	-23%[59 µM]	.	-28%	-16%	23%
O=C1c2ccccc2C(=O)N1CCc1csc(NNc2nc(CCN3C(=O)c4ccccc4C3=O)cs2)n1	.	?	-21%	?	35µM*	-12%
Cc1cccc2cc3c(N)c(C#N)sc3nc12	29%	7.9µM*	8%	11%	9%	112%
O=C(CS(=O)(=O)c1cccc2nsnc12)N1CCN(c2cccc(C(F)(F)F)c2)CC1	.	9%[59 µM]	.	-29%	?	22%[57 µM]
Cn1c(=O)c(=O)n(C)c2cc(N3CCCCC3)c(NS(=O)(=O)c3ccc([N+](=O)[O-])cc3)cc21	.	32µM*	-23%	-31%	-37%	39%
O=C(CCN1C(=O)/C(=C\c2ccccc2F)SC1=S)N1CCCCC1	.	-11%	15%	-32%	?	8%
O=C(/C=C/c1ccccc1)OCCCCN=C1NS(=O)(=O)c2ccccc21	9%	.	5%	28µM*	3%	-10%
O=C(Cc1ccc(F)cc1)OCN1C(=O)c2ccccc2C1=O	.	28µM*	-13%	-9%	79µM*	46%
Cc1ccc(-n2cccc2/C=C2/C(=N)N3C(=NC2=O)SN=C3S(C)(=O)=O)cc1	?	40µM*	-9%	16µM*	45µM*	-24%
CCCCn1c(N)c(N(Cc2ccccc2OC)C(=O)c2cc(=O)[nH]c3ccccc23)c(=O)[nH]c1=O	4%	35µM*	.	-12%	34%	6%
Cc1ccc(NC2CCCN(C(=O)c3ccoc3)C2)cc1C (stereo not drawn)	.	79µM*	-1%	-28%	?	27%
Cc1ccc(OCCn2c(SCCO)nc3c(N)ncnc32)cc1	.	1%	19%	6%	1%	13%
CCOc1ccc(S(=O)(=O)N(C)c2ccc(OCC(=O)Nc3nc(-c4cc(OC)ccc4OC)cs3)cc2)cc1	-14%	50µM*	3%	-14%	5%	6%
CCOc1c(O)ccc(/C=C2\SC(=S)NC2=O)c1[N+](=O)[O-]	?	14µM*	11µM*	?	40µM*	?
O=C1NC(c2ccccn2)Nc2sc3c(c21)CCC3 (stereo not drawn)	-2%	22µM*	32µM*	?	?	11%
N[C@H](CSSC[C@@H](N)C(=O)O)C(=O)O	.	.	23%	.	.	.
CC1(C)Cc2sc3c(=O)[nH]c(=S)[nH]c3c2CO1	.	.	28µM*	?	?	24%
CC(=O)Nc1c(C(=O)O)ccc(C)c1OCc1ccccc1	.	.	.	-3%	.	30%
O=c1cc(-c2ccc(O)cc2O)oc2ccccc12	.	.	-3%	.	.	.
SMILES	L3MBTL1 block	G9a block	Sfp inh	JMJD2A Tudor inh	BAZ2B inh	HP1b chromo inh
O=C(O)COc1ccc(CCNS(=O)(=O)c2ccccc2)s1	.	?	-13%	.	.	.
Cc1ccc(C(=O)N/C(=C/c2ccco2)C(=O)NCCCn2ccnc2)cc1	?	?	4%	-7%	32µM*	5%
Cc1cc2c(s1)c1cnn(Cc3c(Cl)cccc3Cl)c(=O)c1n2C	.	.	.	-26%	.	.
S=C(c1ccc(Br)cc1)N1CCCC1	.	45µM*	-11%	0%	-4%	11%
O=C1C2C(C(=O)N1/N=C/c1cc([N+](=O)[O-])c(O)cc1O)C1C=CC2C12CC2 (stereo not drawn)	32µM*	56µM*	?	50µM*	?	-19%
CCC(=O)NC(/C=C/c1ccccc1)c1cc([N+](=O)[O-])c2cccnc2c1O (stereo not drawn)	6%	3.2µM*	4%	.	4.5µM*	.
Cc1[nH]nc(N)c1-c1ccccc1	-6%	.	5%	-7%	-35%	12%
CC1=C(SCCC#N)S/C(=C2\SC(C)=C(SCCC#N)S2)S1	-15%	1.3µM*	7.9µM*	56µM*	-32%	?
Cc1ccc2nc3c(c(Nc4ccc(C)c(C)c4)c2c1)CCC3	.	-45%[59 µM]	.	?	32µM*	2%

Screening results as filed in PubChem.
